About 13,000 (27%) of roughly 48,000 compounds showed an effect of 50% or more. This is one part of the list.
test system: Wolbachia pipientis; test: Anti-Wolbachia Cell-Based Screen; type: functional; design: scale not given: in the data most compounds retested in dose-response had high values; settings: 5 µM

| SMILES | Percent Effect |
| --- | --- |
| CC1(C)CNC(=O)c2nc(-c3ccccc3)[nH]c2C1 | 3.068% |
| CN(C)c1ncc(CNC2CC(=O)N(CCc3cccc(Cl)c3)C2)s1 (stereo not given) | 116.6% |
| OCC(CO)Nc1ccc2ccc(Cl)c(Cl)c2n1 | 21.88% |
| CO[C@H]1CCN(C(=O)Cc2ccc(F)cc2)[C@H]1Cc1ccncc1 | 101.6% |
| COc1cccc(C2(NC(=O)CCNC(C)=O)CC2)c1 | -8.972% |
| NC(=O)C1CCN(C(=O)NCc2ccccc2Cn2ccnc2)CC1 | -2.267% |
| CCN(C(=O)c1nc2c(s1)CCCN2C(C)=O)C(C)C | 127.1% |
| NC[C@H]1CC[C@H](C(NC(=O)c2ccccn2)c2ccccn2)CC1 (stereo not given in full) | -2.81% |
| CCC(CNS(N)(=O)=O)Oc1ccccc1F (stereo not given) | -4.298% |
| CN1CCN(C[C@H]2OC[C@@H]3CCN(Cc4ccsc4)C[C@@H]32)CC1 | 98.94% |
| O=S(=O)(c1c(Cl)nc2sccn12)N1CCCC2(CCNC2)C1 (stereo not given) | -7.424% |
| c1cc(CN2CCC(c3ccncc3)CC2)cc(Cn2cccn2)c1 | -4.875% |
| Cc1[nH]ccc1C(=O)N[C@H]1CN(CCO)C[C@@H]1C1CC1 | -10.03% |
| Cc1ccc(S(=O)(=O)NCCNC(=O)c2ccoc2)cc1F | -0.905% |
| CCCN(C(=O)CS(=O)(=O)c1ccccc1)c1cccc(C)c1 | -28.2% |
| COCc1nccc(C2CCCN(Cc3cccc(C#N)c3)C2)n1 (stereo not given) | -9.239% |
| Cc1cnn(CC(=O)N2CCCN(Cc3cnn(C(C)C)c3)CC2)c1 | 117.3% |
| Cn1cc(CN2CCc3ccc(=O)n(Cc4ccncc4)c3CC2)cn1.O=C(O)C(F)(F)F.O=C(O)C(F)(F)F | 104.6% |
| O=C(CN(Cc1cccs1)C1CCS(=O)(=O)C1)NCCc1cccs1 (stereo not given) | 4.084% |
| Cc1cc(-c2noc(C3CCS(=O)(=O)C3)n2)ccc1F (stereo not given) | -6.108% |
| CCN1CCCC(C)(C(=O)NCCCc2nc(C)cs2)C1 (stereo not given) | -10.41% |
| COc1c(CNCc2ccc(CN(C)C)cc2)c(C)nn1C | 4.116% |
| NC(=O)c1cccc(C(=O)N2CCCC(n3ccnc3)C2)c1 (stereo not given) | 111.9% |
| Cc1nnsc1C(=O)NCc1cccnc1N(C)Cc1ccccc1 | -7.662% |
| Cc1ccccc1OCCCC(=O)N(C)CCC#N | 8.227% |
| CC(=O)N1CCCN(S(=O)(=O)c2cc3ccccc3o2)CC1 | -15.12% |
| CCc1cc(O)n2nc(C3CCN(C(=O)c4cccnc4)CC3)cc2n1 | 97.39% |
| CC(C)N1Cc2cccc(NCC(=O)N(C)C3CCCCC3)c2C1 | -12.78% |
| COC(=O)C1CCCN1C(=O)c1cc(CC(C)C)no1 (stereo not given) | -6% |
| CCOc1ccc(NS(=O)(=O)c2cc(C)c(C(=O)O)s2)cc1F | -1.908% |

— ChEMBL document CHEMBL3988442, “University of Dundee, Small-Polar-MMV Screening Library” (2021)
